Source: PubChem
ELG1 genotoxic: qHTS screen for small molecules that induce genotoxicity in human embryonic kidney (HEK293T) cells expressing luciferase-tagged ELG1 | HEK293T ELG1-luciferase reporter, luminescence, 16 h | hit rate 1.3% among 330,000 | Potency, µM (doses to about 46 µM), inactives show top-dose activity change, positive = activation, hits mostly activators; further: % of control where 0% means no effect; nearly all actives have a fitted effect of over 60% in size
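Luminescence read-out: rising ELG1-luciferase signal, reflecting elevated ELG1 protein under genetic stress, flags genotoxic compounds. Cells were treated for 16 hr at 37 °C before ONE-Glo detection.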
SMN2 splice enh: qHTS Assay for Enhancers of SMN2 Splice Variant Expression; HEK293 SMN2-luciferase splicing reporter, luminescence, 30-36 h; Potency, µM (series often up to 46.1 µM), inactives show at the top dose activity change, positive = activation, hits mostly activators; hit rate 2.8% among 210,000; AID 1458, 2008; further: % of control where 0% means no effect; nearly all actives have a fitted effect of over 55% in size
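HEK293 cells carry an SMN2 minigene-luciferase reporter in which exon 7 inclusion puts luciferase in frame. Cells were seeded at 2000 cells/well, attached for 10-12 hours, then exposed to compounds for 30-36 hours at 37C before ONE-Glo luminescence.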
NPC1 prom act: qHTS Assay for NPC1 Promoter Activators. Huh7 NPC1 promoter luciferase reporter, 24 h. Potency, µM (titrated, usually from 9.22 µM), inactives show at the top dose activation, most hits filed as activators. hit rate 2.4% among 320,000. AID 485313, 2010; further: % of control where 0% means no effect; nearly all actives have a fitted effect of over 60% in size
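Luminescence from an NPC1 promoter-driven luciferase reporter in stably transfected Huh7 cells was measured after 24 h compound treatment at 37 °C, followed by 10 min ambient incubation with luciferase detection reagent.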
FLuc modulator: qHTS profiling assay for firefly luciferase inhibitor/activator using purifed enzyme and Km concentrations of substrates (counterscreen for miR-21 project). purified FLuc, Km substrates, luminescence inhibition. hit rate 6.9% among 360,000. Luciferin 4-monooxygenase (Photinus pyralis), P08659. Potency, µM (highest dose often 57.5 µM), for the others: top-dose activity change, negative = inhibition, hits mostly inhibitors;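 further: plate controls were vehicle for no effect and reference inhibitor for full effect; nearly all actives have a fitted effect of over 55% in size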
Target sequence (P08659 whole entry, looked up): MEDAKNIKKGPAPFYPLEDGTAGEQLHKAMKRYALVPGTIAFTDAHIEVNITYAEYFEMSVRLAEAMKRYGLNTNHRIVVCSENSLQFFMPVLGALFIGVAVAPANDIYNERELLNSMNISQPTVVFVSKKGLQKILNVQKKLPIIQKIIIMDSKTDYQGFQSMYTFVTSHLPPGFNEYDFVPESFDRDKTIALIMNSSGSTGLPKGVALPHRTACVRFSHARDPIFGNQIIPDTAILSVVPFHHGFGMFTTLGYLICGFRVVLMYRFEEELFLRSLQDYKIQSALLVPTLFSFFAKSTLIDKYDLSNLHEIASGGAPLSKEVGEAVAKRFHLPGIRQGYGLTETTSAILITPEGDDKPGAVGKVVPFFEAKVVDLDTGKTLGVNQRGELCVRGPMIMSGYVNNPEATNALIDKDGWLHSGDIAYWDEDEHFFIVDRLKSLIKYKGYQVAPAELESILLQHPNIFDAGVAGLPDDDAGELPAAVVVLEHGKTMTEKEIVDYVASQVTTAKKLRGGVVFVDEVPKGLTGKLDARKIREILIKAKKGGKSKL
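Biochemical qHTS of compounds, final roughly 60 µM downward over six points, against 10 nM purified firefly luciferase using Km concentrations of substrates (10 uM D-luciferin, 10 uM ATP) in Tris acetate pH 7.5 buffer; luminescence output.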
Luc counter: Counterscreen for Luciferase (Kinase-Glo TM) Inhibition; hit rate 0.28% among 200,000; Kinase-Glo luciferase, ATP luminescence, 8 min; Luciferin 4-monooxygenase (Photuris pensylvanica), Q27757; Potency, µM (top dose mostly 38.3 µM), for inactives: at the top dose activity change, negative = inhibition, usual class: inhibitors; further: on the % scale 0 is the no-effect control and ±100 the full control effect; nearly all actives have a fitted effect of over 60% in size
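Compounds were added to a substrate mix at pH 7.2 (50 mM imidazole, 10 uM ATP, within the enzyme's linear range), followed by Kinase-Glo detection reagent; luminescence was measured after 8 minutes at ambient temperature.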
Rab9 promoter act: qHTS Assay for Rab9 Promoter Activators; Huh7 Rab9 promoter-luciferase reporter, luminescence, 24 h; Potency, µM (doses to about 9.22 µM), inactives show at the top dose activation, negative = inhibition, usual class: activators; hit rate 2.8% among 320,000; AID 485297, 2010; further: % of control where 0% means no effect; nearly all actives have a fitted effect of over 60% in size
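Cells were plated at 1500 per well in reduced-serum medium with 10% FBS and left 2 h. Compound in DMSO was then added for 24 h at 37 °C. Reporter signal was read by luminescence after 10 min with luciferase detection reagent.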
Active calls of the source: *; ? = inconclusive; · = not tested or not shown; [ ] = dose if it differs, or a comment. Compounds with a hit are over-represented: about 7.5% of the library has one in this group of screens. The call rests on the fitted dose curve; in most records, active means well fitted curve in the direction sought with a large enough effect; inconclusive means small, poorly fitted or top-dose-only effect, or another doubt; inactive means no such curve, though single readings can be large; an effect the other way counts as inactive or inconclusive. Potency means the concentration at half of the fitted maximal effect.

SMILES	ELG1 genotoxic	SMN2 splice enh	NPC1 prom act	FLuc modulator	Luc counter	Rab9 promoter act
Cc1cnc(NC(=O)COc2cccc3c2OC(C)(C)C3)s1	-3%	20µM*	-2%	-4%	0%	-1%
Oc1ccc(C[C@@H]2CNCCN2CC2(c3ccccc3)CC2)cc1	-1%	·	-1%	1%	·	-3%
O=C(Nc1ccc2c(c1)OCO2)C1COc2ccccc2O1 (stereo not given)	?	?	?	17µM*	3%	2.8µM*
CCN(CC)S(=O)(=O)c1ccc2c(c1)N(CC(=O)N1CCN(c3cccc(OC)c3)CC1)C(=O)CO2	·	·	·	6%	·	·
C/C=C/c1ccc(OC(C)=O)c(OC)c1	1%	-29%	-1%	-3%	-3%	1%
O=C(Nc1nc2ccsc2c(=O)s1)c1ccc(Cl)cc1	?	·	0.25µM*	0.21µM*	·	0.1µM*
COc1ccc(-c2ccc(-c3noc(-c4cccc(OC)c4)n3)c(OC)n2)cc1	2%	-46%	-2%	7.6µM*	0%	10%
COc1ccc(C(=O)c2oc3ccc(OC)cc3c2N)cc1	13µM*	14µM*	2.8µM*	7.6µM*	1%	2.8µM*
O=C(Nc1cccc(C(=O)O)c1)Nc1ccc2c(c1)OCO2	-21%	·	?	0.11µM*	·	?
CCOc1ccc(-c2csc(NC(=O)c3cccc(N4C(=O)CCC4=O)c3)n2)cc1	-2%	·	-4%	9.5µM*	·	-6%
N#CCc1nc2ccc(S(=O)(=O)N3CCOCC3)cc2s1	-4%	·	-1%	6%	·	0%
COc1ccccc1C(=O)N(C)c1nnc(-c2ccccc2)s1	5%	·	3.5µM*	19µM*	·	?
COc1ccc(-c2cc(=O)oc3cc(OCC(=O)N(C)C)ccc23)cc1	2%	·	-3%	-1%	·	-37%
COc1ccc(N=C2S/C(=C\c3ccc(C)s3)C(=O)N2CC(C)C)cc1	-5%	0%	-3%	0%	-7%	0%
CCn1nc(C)c(/C=N/NC(=O)c2c[nH]c3ccccc23)c1C	?	18µM*	?	?	-4%	3.5µM*
COc1cccc2oc3ccc(C#Cc4ccccn4)cc3c(=O)c12	?	·	0.79µM*	1.1µM*	·	1.8µM*
CCOc1ccc(-n2c(-c3ccc(Br)cc3)cc3c2CC(C)(C)CC3=O)cc1	·	-2%	·	1%	·	·
Cc1nn2c(=O)cc(COC(=O)c3ccc(NC(=O)COc4ccc(C)c(C)c4)cc3)nc2s1	·	·	·	0%	·	·
CCOc1ccc(CCNC(=O)c2ccc3c(=O)[nH]c4c(C(=O)NC(C)C)sc(=S)n4c3c2)cc1	-13%	·	2%	17µM*	·	0%
O=C(CSc1ncccc1C(=O)O)c1cccc(C(F)(F)F)c1	?	?	19%	24µM*	4%	?
O=C(c1cc(-c2cccs2)nc2ccccc12)N1CCN(S(=O)(=O)c2ccccc2)CC1	-3%	-9%	-2%	?	-3%	-5%
COc1ccc(-c2nc3ccccc3o2)cc1NC(=O)c1cccnc1	·	-1%	·	11µM*	·	·
Oc1ccccc1CNc1ccc(Br)cn1	-2%	?	?	9.5µM*	5%	?
COC(=O)c1cc(Cl)c(NC(=O)/C=C/c2ccc(OC)cc2)cc1OC	8%	4%	-8%	4%	-1%	3%
COCCn1c(=NC(=O)/C=C/c2ccccc2)sc2cc(NC(C)=O)ccc21	2%	15%	1%	-10%	5%	-1%
O=[N+]([O-])c1ccc(O)c(C=Nc2ccc3nc(-c4ccccc4)[nH]c3c2)c1	?	10%[1.84 µM]	?	5.4µM*	-12%	3.2µM*
CCC(=O)Nc1cccc(C(=O)c2ccccc2)c1	10%	3%	0%	-8%	2%	2%
